Compounds with a hit are over-represented: about 10% of the library has one in this group of screens.
NPR1 antag – blocks ANP-stimulated signaling of human Npr1 receptor | P16066 | HEK293 hNpr1 GloSensor cGMP, ANP-stimulated luminescence | Potency, µM (doses to about 46.3 µM), for the others: at the top dose activity change, negative = inhibition, most hits filed as inhibitors | actives 1.6% (n = 76,000) | AID 1347048; calls by dose curve; note: nearly all actives have a fitted effect of over 60% in size
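Compound pre-incubated 30 min at room temperature on GloSensor-loaded HEK293 cells stably carrying hNpr1 and the pGS-40F cGMP biosensor. Stimulation uses hNppA at 0.1 nM final; luminescence is taken at baseline and 20 min post-agonist.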
GPT2 inh – inhibitors of human GPT2 alanine aminotransferase; Q8TD30; Recombinant GPT2, coupled pyruvate oxidase/HRP Amplex Red fluorescence; Potency, µM (titrated, usually from 57.7 µM), inactives show at the top dose activity change, negative = inhibition, hits mostly inhibitors; actives 0.25% (n = 100,000); AID 1671188; note: nearly all actives have a fitted effect of over 60% in size
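Recombinant GPT2 (10ng/uL) with 250uM a-KG and 2mM L-alanine, 30 min at room temperature, in HEPES pH 7.5 buffer. Pyruvate detected by pyruvate oxidase/HRP/Amplex Red fluorescence after 30 min in the dark; AOA (50uM) as positive control.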
FLuc inh – blocks purified firefly luciferase enzyme activity | P08659 | purified P. pyralis luciferase, luminescence, biochemical | Potency, µM (top dose mostly 115 µM), usual class: inhibitors | actives 2.5% (n = 76,000) | AID 1347043; note: nearly all actives have a fitted effect of over 65% in size
Target sequence (P08659 whole entry, looked up): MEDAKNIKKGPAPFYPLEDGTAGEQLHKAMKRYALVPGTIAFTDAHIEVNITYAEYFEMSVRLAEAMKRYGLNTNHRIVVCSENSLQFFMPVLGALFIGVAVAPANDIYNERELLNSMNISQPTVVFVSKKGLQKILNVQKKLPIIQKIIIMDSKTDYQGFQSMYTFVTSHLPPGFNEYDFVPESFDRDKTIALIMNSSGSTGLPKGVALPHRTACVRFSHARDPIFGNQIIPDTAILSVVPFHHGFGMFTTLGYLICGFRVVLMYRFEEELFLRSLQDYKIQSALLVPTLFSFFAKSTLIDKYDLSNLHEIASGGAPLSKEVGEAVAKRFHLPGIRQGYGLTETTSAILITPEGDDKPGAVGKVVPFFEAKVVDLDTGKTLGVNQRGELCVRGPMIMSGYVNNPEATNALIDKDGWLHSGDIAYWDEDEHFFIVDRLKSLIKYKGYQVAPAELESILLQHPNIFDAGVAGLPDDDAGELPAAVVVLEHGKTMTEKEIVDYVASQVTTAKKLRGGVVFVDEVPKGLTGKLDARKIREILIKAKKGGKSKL
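Biochemical qHTS: compound (6-point titration) added to 10uM D-luciferin plus 10uM ATP in Tris acetate pH 7.5 buffer with Mg, Tween-20 and BSA, then purified enzyme at 10nM; light output imaged.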
HEK293 tox – cytotoxic compounds in HEK 293 cells | HEK 293 viability, ATP luminescence (CellTiter-Glo), 48-72 h | Potency, µM (top dose mostly 115 µM), inactives show top-dose activity change, negative = cytotoxicity, actives largely listed as inhibitors | actives 6.6% (n = 94,000) | AID 1345083; note: nearly all actives have a fitted effect of over 60% in size
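Cells seeded first (HEK 293, 250 cells/well), then compound added by pintool. Incubation ran 48 or 72 hr at 37 degree Celsius. CellTiter-Glo was added and luminescence imaged after 10 min at room temperature.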
NIH3T3 tox – kills NIH 3T3 cells | NIH 3T3 viability, CellTiter-Glo ATP luminescence, 48-72 h | Potency, µM (series often up to 96.7 µM), for the others: at the top dose activity change, negative = cytotoxicity, actives largely listed as inhibitors | actives 4.3% (n = 94,000); note: nearly all actives have a fitted effect of over 55% in size
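ATP-dependent luminescence (CellTiter-Glo) served as the viability signal for NIH 3T3 cells treated with compound for 48 or 72 hr at 37 °C.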
* marks the source's active call; other numbers are inactive results; i = inactive; u = inconclusive; x = not tested or not shown; ! = a repeat was not active; [ ] = another dose, or the depositor's remark. Unless noted, calls come from the whole dose curve; as a rule, active = well fitted curve in the direction sought with a large enough effect; inconclusive = small, poorly fitted or top-dose-only effect, or another doubt; inactive = no such curve, though single readings can be large; an effect the other way counts as inactive or inconclusive. % is set by controls: 0 for no effect and ±100 for the full control effect; potency is the fitted concentration of half-maximal effect.

SMILES	NPR1 antag	GPT2 inh	FLuc inh	HEK293 tox	NIH3T3 tox
CC(C)(C)c1ccc(-c2cc(C[C@H]3CNCC[C@H]3CC(=O)O)no2)cc1	1.5%[70.6 µM]	-3.2%[88.5 µM]	u	u	-28.4%[138 µM]
COCCNc1ncccc1-c1noc([C@@H]2CCCN2CC(C)(C)C)n1	1.1%[70.6 µM]	-5.1%[88.5 µM]	i	u	50.1µM*
CC1=C[C@@H](CNCCN2CCOCC2)[C@H](C(C)C)C[C@H]1Cc1nnc(-c2ccc(C)cc2)o1	-2.6%	i	i	39.8µM*	35.5µM*
CN(C)C(=O)c1cc(-c2ccccc2C(F)(F)F)nc2c1cnn2C	x	x	x	1.9%	-2.5%
Cc1ccc(C2=NC3(CCN(C(=O)c4ccco4)CC3)ON2)cc1	-12.9%	-9.6%	28.2µM*	-24.3%	-16.0%
Cc1noc(C)c1-c1cc2c(cc(C)n2CCN(C)C)c(-c2ccccc2)n1	0.5%[70.6 µM]	-3.5%[88.5 µM]	i	u	22.4µM*
COc1ccc(N2C(=O)CSC23CCN(C(=O)Nc2ccc([N+](=O)[O-])cc2)CC3)cc1	-3.7%	1.3%	i	25.1µM*	u
COc1ccccc1CNC(=O)C[C@@H]1[C@H](O)CCC2[C@](C)(CO)[C@H](OC(=O)NC3CCCCC3)CC[C@]21C (stereo not given in full)	-1.7%	-0.7%	i	u	u
CCn1ncc(N2CCCC(CC(=O)NCc3ccccc3)C2)cc1=O (stereo not given)	-1.5%	i	i	u	-15.3%
Cc1ccc(NC(=O)c2cc(-c3ccc[nH]3)n[nH]2)cc1F	4.9%	i	8.91µM*	u	u
CC1CCN(C(=O)Cn2ccn3nc(-c4ccccc4)c(CO)c3c2=O)CC1	0.8%	-28.2%	i	5.9%	0.7%
Cn1c(NC[C@@H](N)Cc2ccccc2)nc(-c2ccncc2)c(-c2ccc3ccccc3c2)c1=O	x	-3.4%	x	x	x
O=C1CC2(CCN(C(=O)c3ccc4c(c3)OCO4)CC2)Oc2cc(Cl)ccc21	-7.6%	i	i	44.7µM*	u
O=C(Nc1cccc(F)c1)c1cc(-c2ccc[nH]2)n[nH]1	u	i	2.24µM*	-9.5%	-10.9%
O=S(=O)(Cc1ccccc1)NC[C@H]1Cn2cc(-c3ccccc3)nc2CO1	4.8%[70.6 µM]	-3.8%[88.5 µM]	u	u	-17.9%[138 µM]
CNC(=O)c1cc(C2CC2)nc2onc(C3CCN(C(=O)Cc4ccc(OC)cc4)C3)c12 (stereo not given)	x	x	x	1.1%	-22.3%
O=C(C1CCCC1)N1CC2(CCN(Cc3ccc(Cl)cc3)C2)Cc2ccccc21 (stereo not given)	x	-2.9%	x	u	39.8µM*
COc1ccc(-c2ncc3c(n2)OCCN(C)C3=O)cc1OC	1.5%[70.6 µM]	-13.8%[88.5 µM]	39.8µM*	i	u
O=C(c1cccc(Cl)c1)N1CCC(n2cc(-c3nc(-c4ccccc4)no3)nn2)C1 (stereo not given)	-15.8%	i	u	39.8µM*	u
Cc1cccc(S(=O)(=O)N2CCCN(C)c3ccccc32)c1	-6.2%	i	i	u	u
Cc1ccc(-c2cc(C(=O)NCc3cccc(Cl)c3)c3cnn(C)c3n2)cc1	x	i	x	3.1%	-23.9%
OCC1CN(C2CCC2)CC12CCN(Cc1cc(F)ccc1F)CC2 (stereo not given)	-4.6%	-13.1%	i	39.8µM*	u
Cc1ccc2nc(CO[C@H]3CN(C(=O)C4CC4)C[C@H]3F)[nH]c2c1	-14.5%[70.6 µM]	u	28.2µM*	-7.5%[172 µM]	-16.5%[138 µM]
Cc1nc(C)c(C(=O)N2CC(Oc3ccc(-c4nc(-c5ccccc5)no4)cc3)C2)s1	-8.3%	i	12.6µM*	u	-14.1%
COC(=O)[C@@H]1Cc2c([nH]c3ccccc23)[C@H]2C[C@@H](NCCN3CCOCC3)C[C@@H](c3ccc(F)c(F)c3)N21	-18.7%	u	i	u	28.2µM*
SMILES	NPR1 antag	GPT2 inh	FLuc inh	HEK293 tox	NIH3T3 tox
CNC[C@H](O)c1ccc(O)c(O)c1	x	14.1µM*!	x	x	x
CN1CCOc2c(C(=O)NCc3cccnc3)cc(-c3ccccc3F)cc21	3.4%[70.6 µM]	3.5%[88.5 µM]	i	100µM*	u
O=C([C@@H]1C[C@H](c2ccc(F)cc2)N(Cc2ccccc2Cl)C1)N1CCOCC1	-4.6%[70.6 µM]	-23.4%[88.5 µM]	i	u	89.1µM*
COc1cncc(Nc2ncc(-c3ccccc3OC)c3c2OCC3)c1	-4.2%[70.6 µM]	-13.9%[88.5 µM]	i	u	70.8µM*
CCn1cnnc1-c1nn(C)c2c1CN(C(=O)CCc1ccc(OC)cc1)CC2	8.7%	i	i	i	-9.4%
N#Cc1cccnc1-c1ccc(C(=O)N2CCC(NC(=O)c3ccccc3)CC2)cc1	x	-9.9%	x	u	-29.2%
CCC(C)NC(=O)N1CC(Oc2ccc(-c3noc(COC)n3)cc2)C1 (stereo not given)	x	-24.9%	x	u	u
COc1ccc(C(=O)N2C[C@@H](Oc3cccnc3)C[C@H]2C(=O)NC2CC2)c(OC)n1	x	-5.3%	x	i	i
O=C(NCc1ccccc1F)c1cc(-c2ccc(F)cc2)c2nncn2n1	x	i	x	u	u
Cc1nn(Cc2ccccc2)c(C)c1[C@@H]1C=C[C@@H](NC(=O)CCCC(=O)O)C1	2.6%[70.6 µM]	i	i	1.2%[172 µM]	3.0%[138 µM]
COc1ccccc1N1CCN(CC[C@@H]2CC[C@H](O)[C@@H](C(=O)NC3CCCCC3)O2)CC1	-0.8%	-6.3%	i	-24.1%	4.3%
c1coc(-c2nnc([C@H]3CCN(Cc4cccs4)C3)o2)c1	4.1%[70.6 µM]	0.0%[88.5 µM]	70.8µM*	-10.9%[172 µM]	-10.9%[174 µM]
O=C([C@@H]1C[C@H](c2ccc(F)cc2)N(Cc2ccccc2Cl)C1)N1CCN(CCO)CC1	-15.5%	-24.0%	i	u	u
O=C(NCc1cccs1)c1ccc2oc(-c3ccccn3)nc2c1	x	i	x	u	u
CCC1(CC)CN(C(=O)C2CCC(=O)N(Cc3ccccn3)C2)CCO1 (stereo not given)	-2.8%	-4.2%[11.5 µM]	i	-7.0%	-12.2%
Cc1c(CN2CCCC(C(=O)Nc3cccc(-c4cc5ccccc5[nH]4)c3)C2)cnn1C (stereo not given)	-25.0%	i	i	20µM*	8.91µM*
O=C(NC1CCCCCC1)c1cn2cc(-c3ccccc3)sc2n1	x	-6.5%[88.5 µM]	x	-13.3%[172 µM]	-26.7%[138 µM]
O=C(CCc1ccnc(N2CCOCC2)c1)Nc1ccc2c(c1)OCO2	-11.8%	i	35.5µM*	-23.6%	-27.9%
O=C(c1ccncc1)N1CCCC(n2cc(-c3nc(-c4ccccc4)no3)nn2)C1 (stereo not given)	-29.3%	i	u	-29.7%	u
O=C(c1ccncc1)N1CCCN(c2ccc3nnc(-c4ccccc4)n3n2)CC1	x	x	x	-11.7%	-27.1%
COc1ccc(-c2cc(N3CCCC(NC(=O)c4ccoc4)C3)n[nH]2)cc1 (stereo not given)	-7.7%	-20.4%	22.4µM*	u	-17.8%

Screening data (PubChem BioAssay)
